Activity calls are given as the source filed them. No rule for the calls is given here.

The nature of this assay: hESC survival regulators, cell-based (AID 493140).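 Also: cells exposed to compounds for four days before counting.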 The following applies: human embryonic stem cell survival screen; stronger effect = higher value.
In the case of `CN(C)CCCO[C@H]1[C@@H](C(O)CO)OC2OC(C)(C)O[C@H]21` (some centres not stated), the survival was 7.5 (inactive).

Turning to `O=C(O)c1cc(NCc2cc(O)ccc2O)ccc1O`, the survival was 90.2 (inactive).

Turning to `CCCCCCCCC1OC1CCCCCCCC(=O)O` (configuration not stated), the survival is 92.8 (inactive).

In the case of `CCCCC/C=C\C[C@H](O)/C=C/C=C/C=C/[C@@H](O)CCCC(=O)O`, the survival is 96.2 (inactive).

With `CCCCC/C=C\C=C\[C@@H](O)C/C=C\C/C=C\CCCC(=O)O`, the survival is 81.2 (inactive).

For the compound `CC1O[C@@H](O[C@@H]2C(CO)O[C@@H](OCC3O[C@@H](OC(=O)C45CC[C@@H](C)[C@H](C)[C@H]4C4=CC[C@@H]6[C@@]7(C)C[C@@H](O)[C@H](O)[C@@](C)(CO)C7CC[C@@]6(C)[C@]4(C)CC5)C(O)[C@H](O)[C@@H]3O)C(O)[C@@H]2O)C(O)[C@@H](O)[C@H]1O` (some centres not stated), the survival was 9.83 (inactive).

As for `CCNC1CC(N)C(OC2OC(CN)=CCC2N)C(O)C1OC1OCC(C)(O)C(NC)C1O` (configuration not stated), the survival is 17.9 (inactive).

`CC/C=C\C/C=C\C/C=C\C/C=C\C/C=C\CCC(=O)O[C@H](COCCCCCCCCCCCCCCCC)COP(=O)([O-])OCC[N+](C)(C)C`: the survival is 83.1 (inactive).

`CCCCC/C=C\C\C=C/C=C/C=C/[C@@H](SCC(NC(=O)CCC(N)C(=O)O)C(=O)NCC(=O)O)[C@@H](O)CCCC(=O)O` (some centres not stated): the survival is 90.2 (inactive).

With `CCCCC/C=C\C/C=C\C/C=C\C=C\C1CCCC(=O)O1` (configuration not stated), the survival is 76.9 (inactive).

Turning to `CCCCCC(O)/C=C/C=C\CCCCCCCC(=O)O` (configuration not stated), the survival was 49.5 (inactive).

Take `O=C(O)CCC/C=C\C/C=C\C=C\[C@@H](O)C/C=C\CCCCCO`: the survival was 89.3 (inactive).

Source of the values: PubChem BioAssay.
